Test results as given in PubChem BioAssay.

The compounds below were run against Left-right determination factor 2 (Homo sapiens) (UniProt O00292) (assay: LEFTY2 binders on small-molecule microarrays, primary screen, biochemical, small-molecule microarray, 635 nm fluorescence scan (AID 1110)). Conditions: LEFTY2 binding, higher = more signal.
Left-right determination factor 2 (Homo sapiens), sequence (O00292 whole entry, looked up): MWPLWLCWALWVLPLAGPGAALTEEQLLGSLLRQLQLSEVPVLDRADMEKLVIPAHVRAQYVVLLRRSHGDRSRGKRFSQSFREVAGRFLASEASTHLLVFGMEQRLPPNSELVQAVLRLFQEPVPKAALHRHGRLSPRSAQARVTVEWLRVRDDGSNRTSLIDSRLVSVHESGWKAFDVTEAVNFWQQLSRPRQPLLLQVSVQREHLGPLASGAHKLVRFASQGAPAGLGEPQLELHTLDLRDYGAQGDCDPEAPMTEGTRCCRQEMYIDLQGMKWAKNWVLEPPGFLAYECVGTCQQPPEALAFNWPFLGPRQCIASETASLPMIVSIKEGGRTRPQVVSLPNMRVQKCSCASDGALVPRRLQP

SMILES	composite z-score
CC(C)c1ccc(NN2C(C(O)c3ccc(N(C)C)cc3)C=CC3C(=O)N(c4ccccc4)C(=O)C32)cc1 (stereo unspecified)	0.0148
CC(C)NC(=O)[C@@H]1c2ccccc2C(=O)N(Cc2ccccc2)[C@H]1c1ccc(CO)cc1	-1.06
CCOC(=O)C[C@H]1[C@H](OC(=O)c2ccccc2-c2ccccc2)[C@@H](NC(=O)Cc2ccc(OC)cc2)c2cc(OCCCO)ccc2N1C(=O)c1ccccc1	-0.3
Cc1ccc(S[C@]2(C(=O)O)CC(=O)N(C3Cc4ccccc4C3)[C@@H]2c2ccc(CO)cc2I)cc1	-0.67
CC(C)(C)OC(=O)CC[C@@]1(C(=O)NCCN2CCOCC2)N=C(c2ccc(OCCCO)cc2)O[C@@H]1c1ccccc1	0.356
CCCN1C(=O)[C@@]2(CCC(=O)OC(C)(C)C)N=C(c3ccc(OCCCO)cc3)O[C@H]2c2ccccc21	0.163
COCCOC(=O)N1C(=O)[C@@]2(c3cc(C#CCC(C(=O)OC)C(=O)OC)ccc31)[C@H](c1ccc(O)cc1)N1[C@H](c3ccccc3)[C@H](c3ccccc3)OC(=O)[C@H]1[C@@H]2C(N)=O	0.715
N#Cc1ccc(NN2C(C(O)c3ccc([N+](=O)[O-])cc3)C=CC3C(=O)N(c4ccccc4)C(=O)C32)cc1 (stereo unspecified)	0.0872
COCC(=C=CC[C@H](O)c1ccc(OCCO)cc1)C[C@H](O)c1cc(Cl)cc(Cl)c1O	0.628
CCOC(=O)C1=CC[C@@H](c2ccccc2)N(S(=O)(=O)c2ccc(C)cc2)[C@H]1C(=O)OCC	-0.0319
CCCCCN1CC=CC23O[C@@H]4C=CCOC(=O)[C@@H]4[C@H]2C(=O)N(CCCO)[C@@H]3C1=O (stereo partly specified)	-0.642
C[C@]1(C(=O)NCc2ccccc2)c2ccccc2C(=O)N(Cc2cc(F)cc(C(F)(F)F)c2)[C@H]1c1ccc(CO)cc1	-1.57
COc1ccc(C(O)C2C=CC3C(=O)NC(=O)C3N2Nc2ccccn2)cc1OCc1ccccc1 (stereo unspecified)	-0.0932
C=C(CCCC)C(=O)CC[C@H](OC(=O)c1cccnc1)c1cccc(OCCO)c1	0.0112
O=C1OCCC/C=C\[C@H]2OC34C=CCN(Cn5nnc6ccccc65)C(=O)[C@H]3N(CCCCCO)C(=O)[C@@H]4C12 (stereo partly specified)	-1.5
CC(C)CNC(=O)[C@@H]1c2ccccc2C(=O)N(Cc2cc(C(F)(F)F)cc(C(F)(F)F)c2)[C@H]1c1ccc(CO)cc1	-0.488
CC(C)(C)N1CC=CC23O[C@@H]4C=CCOC(=O)[C@@H]4[C@H]2C(=O)N(CCCCCO)[C@@H]3C1=O (stereo partly specified)	-0.788
CCOC(=O)C[C@H]1[C@H](OC(=O)c2ccc(-c3ccccc3)cc2)[C@@H](NC(=O)Cc2ccc(OC)cc2)c2cc(OCCCO)ccc2N1C(=O)c1ccc2ccccc2n1	0.0394

SMILES	composite z-score
COCCOC(=O)N1C(=O)[C@@]2(c3cc(C#CCNC(N)=O)ccc31)[C@H](c1ccc(O)cc1)N1[C@H](c3ccccc3)[C@H](c3ccccc3)OC(=O)[C@H]1[C@@H]2C(=O)Nc1nc2ccccc2s1	0.691
COc1ccc(C#Cc2ccc3c(c2)[C@]2(C(=O)N3)[C@H](C(=O)NC[C@H](O)c3ccccc3)[C@H]3C(=O)O[C@H](c4ccccc4)[C@H](c4ccccc4)N3[C@@H]2c2ccc(OCCO)cc2)cc1	0.965
O=C1OCCC=C[C@H]2OC34C=CCN(Cc5ccccc5)C(=O)[C@H]3N(CCCO)C(=O)[C@@H]4C12 (stereo partly specified)	-0.424
COC(=O)[C@@]1(Cc2ccccc2)N=C(c2ccc(OCCCO)cc2)O[C@H]1c1ccccc1N=[N+]=[N-]	0.241
COc1ccc(NN2C(C(O)c3ccc(OC)c(OCc4ccccc4)c3)C=CC3C(=O)N(C4CCCCC4)C(=O)C32)cc1 (stereo unspecified)	-0.167
C=CCC(OC(C)=O)[C@@H]1[C@@H](N(Cc2cccc3ccccc23)C(=O)c2cccc3ccccc23)c2cc(OCCCO)ccc2N1C(=O)c1ccc2ccccc2n1 (stereo partly specified)	0.146
CC(C)CNC(=O)[C@@]1(c2ccc([N+](=O)[O-])cc2)CC(=O)N(CC23CC4CC(CC(C4)C2)C3)[C@@H]1c1ccc(CO)cc1I	0.539
Cc1ccc(S[C@]2(C(=O)NCC(C)C)CC(=O)N(Cc3ccccc3Cl)[C@@H]2c2ccc(CO)cc2)cc1	-1.46
[N-]=[N+]=NCc1ccccc1C[C@]1(C(=O)O)N=C(c2ccc(OCCCO)cc2)O[C@H]1c1ccccc1	-1.18
Cc1ccccc1C(O)C1C=CC2C(=O)N(C)C(=O)C2N1Nc1ccccc1 (stereo unspecified)	0.103
O=C1O[C@H](c2ccccc2)[C@H](c2ccccc2)N2[C@H]1[C@@H](C(=O)N1CCN(c3ncccn3)CC1)[C@]1(C(=O)Nc3ccccc31)[C@H]2c1ccc(OCCO)cc1	0.609
CCCCCN1CC=CC23O[C@@H]4/C=C\CCC(C)OC(=O)C4[C@H]2C(=O)N(CCCCCO)[C@@H]3C1=O (stereo partly specified)	-0.594
CC(C)Cc1ccc(CN2CC[C@@H](NS(=O)(=O)c3ccccc3)C2)cc1	0.0423
C=CCC(OC(C)=O)[C@@H]1[C@@H](N(Cc2cccc3ccccc23)C(=O)c2ccc(C)cc2)c2cc(OCCCO)ccc2N1C(=O)Cc1ccc(OC)cc1 (stereo partly specified)	-0.248
CN1C(=O)C2C=CC(C(O)c3ccccn3)N(Nc3ccccc3)C2C1=O (stereo unspecified)	0.129
COc1cccc(C(=O)O[C@H]2CC[C@]3(C)C4=C(CCC3C2(C)C)[C@]2(C)CC[C@H]([C@H](C)CCCC(C)C)[C@@]2(C)CC4)c1 (stereo partly specified)	0.359
COc1ccc(C(=O)Nc2cccc(CN3C(=O)[C@@]4(O[C@@H](CCn5cc(CCO)nn5)[C@H]([Si](C)(C)c5ccc(OC)cc5)[C@H]4C)c4ccccc43)c2)cc1	0.714
O=C1N(CCS(=O)(=O)c2ccccc2)Cc2ccccc2C[C@]12N=C(c1ccc(OCCCO)cc1)O[C@@H]2c1ccccc1	0.947
